The values below come from PubChem BioAssay.

Each structure is given as a SMILES string. “And” between values parts separate entries of the source, which are not always exact repeats. Identical values can stand only once. A number with no mark means an inactive call. Unless noted, no rule for the calls is given here.

Sequence of Homeobox protein Hox-A13 (Mus musculus) (Q62424 whole entry, looked up): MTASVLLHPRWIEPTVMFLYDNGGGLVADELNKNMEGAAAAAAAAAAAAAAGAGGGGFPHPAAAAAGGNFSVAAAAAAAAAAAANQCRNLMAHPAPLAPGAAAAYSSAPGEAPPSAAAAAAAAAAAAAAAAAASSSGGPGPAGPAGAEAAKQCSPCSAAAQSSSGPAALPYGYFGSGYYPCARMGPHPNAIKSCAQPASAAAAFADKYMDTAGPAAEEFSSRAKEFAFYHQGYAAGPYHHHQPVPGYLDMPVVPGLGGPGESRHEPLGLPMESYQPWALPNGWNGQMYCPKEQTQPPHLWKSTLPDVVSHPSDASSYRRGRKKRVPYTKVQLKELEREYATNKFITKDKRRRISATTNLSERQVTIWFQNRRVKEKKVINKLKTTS

The first assay concerns the target Homeobox protein Hox-A13 (Mus musculus) (UniProt Q62424). The assay is described as follows: disruptors of Hoxa13 oligonucleotide interaction – biochemical, fluorescence polarization, labeled oligonucleotide, primary screen (AID 1185). The following applies: Hoxa13:DNA binding, 15 min, higher = more signal, called active from +8 up or from −8 down.
For the molecule `CCCNC(=O)OC[C@H]1O[C@H](CCON=C(C)CCN2CCc3nc(-c4ccccc4)c(-c4ccccc4)cc3C2)C=C[C@@H]1Oc1ccc(OC)cc1`, the z-score was -2.84.

For the molecule `C=CCN(CCCC)C(=O)C1N(CCCCCCO)C(=O)C2C(C(=O)O)C3C=CC21O3` (stereo unspecified), the z-score is -0.284 and -0.72. On the same count and under the same terms, as for `COC(=O)C1=C(C)N(Cc2ccccc2)C2=C3C(=O)N(c4ccccc4)C(=O)[C@@H]3[C@@](O)(C(=O)OC)C(=O)N2[C@@H]1c1ccccc1`, the figure is -3.12 and -0.385; as for `COc1ccc(O[C@H]2C=C[C@@H](c3ccccc3)O[C@@H]2COC(=O)CCC(C)=NO[C@H](C)c2cn([C@H](CO)Cc3ccccc3)nn2)cc1`, -5.26 and -4.59; as for `C#CCCCON=C1C[C@@H](O)[C@@H](O)[C@@H]2[C@@H]3C(=O)N(C4CCCCC4)C(=O)[C@@H]3CC[C@H]12`, 0.504. On the same count and under the same terms, as for `COC(=O)C1=C(C)N(Cc2ccccc2)[C@]23O[C@](C(=O)OC)(C(=O)N2[C@@H]1c1ccccc1)[C@H]1C(=O)N(C)C(=O)[C@H]13`, the figure is -3.58 and -1.73. Still for that read-out and setting: the same measure for `C=C[C@@H](OC)[C@H](O)c1ccc(O)c(F)c1`: -0.933 and 0.017.

Tested on in the next assay: not listed separately
The assay is described as follows: blockers of DNA damage checkpoint Chk1 activation – imaging, HeLa, hydroxyurea, phospho-Chk1 antibody, percent positive cells, primary screen (AID 1186). As to conditions: hydroxyurea-induced phospho-Chk1 immunofluorescence imaging, higher = more signal.
For the molecule `C=C[C@@H](OC)[C@H](O)c1ccc(OCCO)cc1`, the z-score was -0.949 and -0.429. The same measure, in the same setting: as for `C=CCN(C(=O)C(c1cccs1)N(C(=O)/C=C\C(=O)O)C(C)(C)CO)C(C)(C)C` (stereo unspecified), the figure is -0.225 and -0.215. Same read-out and setting: as for `C=CCN1C(=O)[C@]2(O[C@H](CCn3cc(CCO)nn3)[C@@H]([Si](C)(C)c3ccc(OC)cc3)[C@@H]2C)c2cc(N3C(=O)c4cccc5cccc3c45)ccc21`, the figure is -1.98 and -1.13; as for `CCOC(=O)c1ccc(NC(=O)O[C@H]2[C@H](OC(=O)Nc3ccccc3)[C@H](OC(=O)Nc3ccccc3)[C@@H](OC)O[C@@H]2CO)cc1`, 0.143 and 0.494; as for `C=CCN(C(=O)C(c1cccs1)N(C(=O)/C=C\C(=O)O)C(C)(C)CO)c1ccc(OC)cc1` (stereo unspecified), -0.951 and -0.63.

Turning to `C=CCN(CCCCC)C(=O)C1N(c2c(Cl)cccc2CO)C(=O)C2C(C(=O)O)C3C=CC21O3` (stereo unspecified), the z-score is -0.672 and 0.433. Still for that read-out and setting: as for `CC(C)N1CC=CC23O[C@@H]4C=CCCOC(=O)C4[C@H]2C(=O)N(C(C)CO)[C@@H]3C1=O` (stereo partly specified), the figure is -0.161 and -0.496; as for `CCOC(=O)[C@@H]1CC=C2CC1C(=O)N1CCC[C@@H]1[C@H]2O[Si](C)(C)C(C)(C)C` (stereo partly specified), 0.113 and -0.726. Still for that read-out and setting: the same measure for `CCOC(=O)c1ccc(NC(=O)O[C@H]2[C@H](OC(=O)Nc3ccccc3)[C@@H](OC(=O)Nc3ccccc3)[C@@H](OC)O[C@@H]2CO)cc1`: 0.416 and -0.71. Take `C#CCN1C(/C=C/c2ccccc2)C(=O)OC[C@H]1c1ccccc1` (stereo partly specified): the z-score was -0.322 and 0.0385.

On to `C=CCN(C(=O)C1N(c2c(Cl)cccc2CO)C(=O)C2C(C(=O)O)C3C=CC21O3)C(C)(C)C` (stereo unspecified), for which the z-score is -0.198 and -0.391. Same read-out and setting: the same measure for `C=CCN(CCCC)C(=O)C(c1cccs1)N(CCOCCO)C(=O)/C=C\C(=O)O` (stereo unspecified): -0.36 and 0.442. In the case of `C=CCN(CCCC)C(=O)C1N(CCCCCCO)C(=O)C2C(C(=O)O)C3C=CC21O3` (stereo unspecified), the z-score is 0.527 and 1.03. The same measure, in the same setting: the same measure for `C=C[C@@H](OC)[C@H](O)c1ccc(O)c(F)c1`: 0.591 and -0.353.
